Measured values published in PubChem BioAssay (EPA / NIEHS).
Results filed as inconclusive are left out. Activity calls are given as the source filed them. The calls were made as follows: active = hit-call score of the fitted dose curve at least 0.9, where 1 is the maximum; inconclusive = response in the unintended direction; inactive = score below 0.9.

These compounds were tested on glucuronosyltransferase (UGT1A1), UGT1A1 (gene 54658) (assay: CLD_UGT1A1_6hr: CellzDirect (CLD) Gene Expression Assay for glucuronosyltransferase (UGT1A1) at 6 hours (AID 2283672)).
Description: CLD_6hr is a cell-based, multiplexed-readout assay that uses hepatocyte, a human liver primary cell, with measurements taken at 6 hours after chemical dosing in a 96-well plate.CLD_UGT1A1_6hr is one of 16 assay component(s) measured or calculated from the CLD_6hr assay. It is designed to make measurements of mRNA induction, a form of inducible reporter, as detected with chemiluminescence signals by Quantitative Nuclease Protection Assay (qNPA) technology.Data from the assay component CLD_UGT1A1_6hr was analyzed at the endpoint, CLD_UGT1A1_6hr, in the positive analysis fitting direction relative to DMSO as the negative control and baseline of activity. Using a type of inducible reporter, gain-of-signal activity can be used to understand changes in the reporter gene as they relate to the gene UGT1A1. Furthermore, this assay endpoint can be referred to as a primary readout. To generalize the intended target to other relatable targets, this assay endpoint is annotated to the transferase intended target family, where subfamily is glucuronosyltransferase.
Human hepatocyte cultures were treated daily for two consecutive days with fresh dosing solutions containing appropriate concentrations of the 320 ToxCast chemicals (chemical identities were blinded to CellzDirect and other ToxCast collaborators), vehicle control (0.2% DMSO), and positive control inducers as summarized in Table 1. Due to the large number of treatment groups and chemicals examined, the ToxCast chemicals were divided into two groups (spanning two independent cultures of hepatocytes from separate donor preparations (Hu778: ToxCast plates 1 and 2; Hu776: ToxCast plates 3 and 4). Each preparation of human hepatocyte cultures was treated with respective vehicle control, medium only control, set of six positive controls/reference chemicals for the five hepatic receptor pathways, and a subset of eight of the ToxCast chemicals (indoxacarb, pyrithiobac-sodium, norflurazon, cyhalofop-butyl, methomyl, thiram, acetochlor, and propiconazole). These replicate data, coupled with internal replicates designed within the blinded ToxCast chemical library, provided additional data to evaluate interindividual differences between hepatocyte preparations and their potential impact on chemical profiles.Cell morphology and integrity were evaluated using phase-contrast microscopy as an indicator of hepatocyte cell health (Tyson & Green, 1987). Cultures for each treatment group (i.e., media, vehicle [0.2% DMSO], positive control inducers [multiple concentrations], and the ToxCast chemicals [multiple concentrations]) were observed and cell morphology was assessed relative to vehicle control cultures at each harvest time point (0, 6, 24, or 48 h). […] Images were evaluated at the conclusion of the study to assess changes in cell integrity and account for the effects of chemical exposure on uncharacteristic changes in concentration-dependent gene expression profiles. The results from these determinations of apparent cytotoxicity were annotated (yes/no) alongside the corresponding qNPA data for reference.At the conclusion of each treatment period, hepatocyte cultures (96-well) were washed with 1 volume of HBSS, lysed by addition of 25 ul ArrayPlate lysis buffer (HTG, Tucson, AZ), and 70 ul/well of Denaturation Oil, denatured by incubation at 95C for 10 min, and frozen at approximately -70C until analysis by nuclease protection assay (qNPA) (Roberts et al., 2007). For qNPA analysis, cell lysates were thawed at 50C for approximately 30 min, qNPA probes were added, and samples were incubated at 95C for 10 min to begin the detection process by denaturing the target RNA, dissociating the duplexes and secondary structure hybridization. At the conclusion of the hybridization period, S1 nuclease reagent was added to each sample to digest all nonprotected nucleotides at 50C for 60-90 min. […]
`CCCN(CCC)c1c([N+](=O)[O-])cc(C(F)(F)F)c(N)c1[N+](=O)[O-]` was tested, and the outcome was “inactive”.
In the case of `CC(C)(c1ccc(O)cc1)c1ccc(O)cc1`, the outcome is reported as “inactive”.
With `CC(C)(C)[C@@H](O)[C@@H](Cc1ccc(Cl)cc1)n1cncn1` the outcome was “inactive”.
With `Oc1ccc(C(c2ccc(O)cc2)C(Cl)(Cl)Cl)cc1` the outcome was “inactive”.
`CCC(O)=C1C(=O)CC(C(=O)O)CC1=O` (stereo not given) was tested, and the outcome was “inactive”.
With `CCC(C)OC(=O)N1CCCCC1CCO` (stereo not given) the outcome was “inactive”.
`COC(=O)c1cccc(C)c1S(=O)(=O)NC(=O)Nc1nc(OCC(F)(F)F)nc(N(C)C)n1` was tested, and the outcome was “inactive”.
In the case of `CSC(=O)c1cccc2nnsc12`, the outcome is reported as “inactive”.
`COc1c(Cl)ccc(Cl)c1C(=O)O` was tested, and the outcome was “inactive”.
`CCN(Cc1c(F)cccc1Cl)c1c([N+](=O)[O-])cc(C(F)(F)F)cc1[N+](=O)[O-]` was tested, and the outcome was “inactive”.
In the case of `CCOC(=O)C(C)Oc1ccc(Oc2cnc3cc(Cl)ccc3n2)cc1` (stereo not given), the outcome is reported as “inactive”.
`c1ccc(Nc2ccccc2)cc1` was tested, and the outcome was “inactive”.
`CCOC(=O)[C@H](C)Oc1ccc(Oc2nc3ccc(Cl)cc3o2)cc1` was tested, and the outcome was “inactive”.
`COC(=O)c1c(Cl)nn(C)c1S(=O)(=O)NC(=O)Nc1nc(OC)cc(OC)n1` was tested, and the outcome was “inactive”.
With `CCSC(=O)N(CC(C)C)CC(C)C` the outcome was “inactive”.
With `CCCCCOC(=O)COc1cc(N2C(=O)C3=C(CCCC3)C2=O)c(F)cc1Cl` the outcome was “inactive”.
`COC(=O)CSc1cc(N=c2sc(=O)n3n2CCCC3)c(F)cc1Cl` was tested, and the outcome was “inactive”.
For `CCCCOC(=O)C(C)Oc1ccc(Oc2ccc(C(F)(F)F)cn2)cc1` (stereo not given), the outcome was “inactive”.
`CCCCC(CC)CN1C(=O)C2C3C=CC(C3)C2C1=O` (stereo not given) was tested, and the outcome was “inactive”.
`N#CSCSc1nc2ccccc2s1` was tested, and the outcome was “inactive”.
`CCCCCCC(C)OC(=O)COc1nc(F)c(Cl)c(N)c1Cl` (stereo not given) was tested, and the outcome was “inactive”.
In the case of `CCNc1nc(N)nc(Cl)n1`, the outcome is reported as “inactive”.
With `OB(O)O` the outcome was “inactive”.
`CCCN(CCC)C(=O)SCC` was tested, and the outcome was “inactive”.
`COC(=O)c1ccccc1C(=O)O` was tested, and the outcome was “inactive”.
For `CN(C)C(=O)Nc1ccc(Cl)c(Cl)c1`, the outcome was “inactive”.
With `CCN(CC)C(=O)c1cccc(C)c1` the outcome was “inactive”.
`COC(=O)c1ccc(I)cc1S(=O)(=O)NC(=O)Nc1nc(C)nc(OC)n1` was tested, and the outcome was “inactive”.
In the case of `COC(=O)c1ccccc1S(=O)(=O)NC(=O)Nc1nc(OC(F)F)cc(OC(F)F)n1`, the outcome is reported as “inactive”.
For `S=C(S)NCCNC(=S)S.[Mn+2].[S-]C([S-])=NCCN=C([S-])[S-].[Zn+2]`, the outcome was “inactive”.
`CC1(C)C(C=C(Cl)Cl)C1C(=O)OCc1cccc(Oc2ccccc2)c1` (stereo not given) was tested, and the outcome was “inactive”.
`CCCCOC(=O)[C@@H](C)Oc1ccc(Oc2ccc(C(F)(F)F)cn2)cc1` was tested, and the outcome was “inactive”.
`CCOC(=O)C(C)Oc1ccc(Oc2nc3ccc(Cl)cc3o2)cc1` (stereo not given) was tested, and the outcome was “inactive”.
In the case of `CCCCC(CC)COC(=O)c1ccccc1C(=O)O` (stereo not given), the outcome is reported as “inactive”.
For `C#CCOC(=O)[C@@H](C)Oc1ccc(Oc2ncc(Cl)cc2F)cc1`, the outcome was “inactive”.
`C=CCOC(Cn1ccnc1)c1ccc(Cl)cc1Cl` (stereo not given) was tested, and the outcome was “inactive”.
With `COc1nc(C)nc(NC(=O)NS(=O)(=O)c2ccccc2OCCCl)n1` the outcome was “inactive”.
With `CCOC(=O)COc1cc(-n2ncc(C(F)(F)F)c(C)c2=O)c(F)cc1Cl` the outcome was “inactive”.
In the case of `CCCCOCCOCCOCc1cc2c(cc1CCC)OCO2`, the outcome is reported as “inactive”.
`COC(=O)c1ccc(CNS(C)(=O)=O)cc1S(=O)(=O)NC(=O)Nc1nc(OC)cc(OC)n1` was tested, and the outcome was “inactive”.
